Source: PubChem (National Center for Advancing Translational Sciences (NCATS))
12-LOX inh: ALOX12 (human) lipoxygenase inhibition; P18054; purified 12hLO, xylenol orange hydroperoxide absorbance; Potency, µM (series often up to 108 µM), without a hit: at the top dose activity change, negative = inhibition, usual class: inhibitors; 580,000 tested, 1.1% active; further: on the % scale 0 is the no-effect control and ±100 the full control effect
Target sequence (P18054 whole entry, looked up): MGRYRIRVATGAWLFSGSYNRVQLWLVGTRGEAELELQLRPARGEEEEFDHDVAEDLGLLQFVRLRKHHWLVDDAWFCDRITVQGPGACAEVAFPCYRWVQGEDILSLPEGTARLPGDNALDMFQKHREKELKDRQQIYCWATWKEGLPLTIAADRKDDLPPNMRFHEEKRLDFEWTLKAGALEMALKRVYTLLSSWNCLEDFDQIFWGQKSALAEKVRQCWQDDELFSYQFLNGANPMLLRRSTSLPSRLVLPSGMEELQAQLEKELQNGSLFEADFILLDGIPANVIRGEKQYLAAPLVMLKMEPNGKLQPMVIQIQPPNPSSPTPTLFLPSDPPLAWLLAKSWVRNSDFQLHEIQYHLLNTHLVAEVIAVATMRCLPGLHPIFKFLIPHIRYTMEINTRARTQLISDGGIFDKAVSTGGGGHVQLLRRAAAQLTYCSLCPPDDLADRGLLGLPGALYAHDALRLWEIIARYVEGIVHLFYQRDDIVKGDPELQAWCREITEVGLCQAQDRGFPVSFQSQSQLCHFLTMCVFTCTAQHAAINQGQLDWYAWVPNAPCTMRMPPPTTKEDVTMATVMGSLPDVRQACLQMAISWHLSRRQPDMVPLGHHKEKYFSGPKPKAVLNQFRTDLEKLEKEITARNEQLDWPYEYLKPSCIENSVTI
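Hydroperoxide product was detected by ferrous iron/xylenol orange as the 573 to 405 nm absorbance ratio. Arachidonic acid at 40 uM (final) was turned over for 30 min at room temperature by 150 nM human 12hLO, pH 7.0 Hepes buffer, after 15 min compound preincubation.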
ATXN2 expr inh: inhibitors of ATXN2 expression | HEK-293 ATXN2-luciferase reporter, luminescence, 24 h | Potency, µM (highest dose often 57 µM), for inactives: at the highest dose activity change, negative = inhibition, hits mostly inhibitors | 360,000 tested, 0.72% active | AID 1745845; further: on the % scale 0 is the no-effect control and ±100 the full control effect; nearly all actives have a fitted effect of over 55% in size
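ATXN2-luciferase reporter cells (luciferase flanked by upstream and downstream ATXN2 gene portions) were treated 24 h at 37 °C with compounds at up to 57 uM. SteadyGlo luminescence gave expression; GF-AFC fluorescence gave viability.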
S2 tox: cell viability loss in ATXN counter-screen. 400,000 tested, 0.49% active. S2 cells (HEK-293 line with an ATXN2-luciferase reporter) viability, CellTiter-Fluor protease fluorescence, 24 h. Potency, µM (doses to about 56.7 µM), usual class: cytotoxic; further: nearly all actives have a fitted effect of over 40% in size
TGFb inhibitor: inhibitors of TGF-b signaling | HepG2 CAGA-GFP TGF-b/SMAD3 reporter, GFP fluorescence, 18 h; TGF-beta stimulated, 500 pg/mL final | Potency, µM (highest dose often 46.1 µM), for inactives: at the top dose activity, negative = inhibition, actives largely listed as inhibitors | 410,000 tested, 1.2% active | AID 588855; further: on the % scale 0 is the no-effect control and ±100 the full control effect; nearly all actives have a fitted effect of over 65% in size
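HEPG2 CAGA-GFP cells (1000/well, DMEM with 1% FBS) were pre-incubated 2 h at 37 degrees C, given compound by pin tool, then stimulated with TGF-beta at 500 pg/mL final for 18 h before per-cell GFP fluorescence imaging.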
HepG2 tox: HepG2 cytotoxicity, counter-screen for TGF-b inhibitors. AID 588856. HepG2 CAGA-GFP viability, ATP luminescence, 18 h. Potency, µM (series often up to 46.1 µM), without a hit: at the highest dose activity change, negative = cytotoxicity, usual class: cytotoxic. 410,000 tested, 0.76% active
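HepG2 CAGA-GFP cells (1000/well, DMEM with 1% FBS) received compound, then TGF-beta at 500 pg/mL final, and were incubated 18 hours at 37 degrees C. Viability was read by CellTiter-Glo luminescence. Media-only wells were set as complete cell-killing and DMSO as no toxicity.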
* = called active by the depositor; [ ] = another dose, or the depositor's remark. Shown are actives, neighbours in structure and some others; about 2.7% of the full set was active somewhere. The call rests on the fitted dose curve; in most records, active means well fitted curve in the direction sought with a large enough effect; inconclusive means small, poorly fitted or top-dose-only effect, or another doubt; inactive means no such curve, though single readings can be large; an effect the other way counts as inactive or inconclusive. Potency means the concentration at half of the fitted maximal effect.

`CSC1=N/C(=C\C=C\c2ccco2)C(=O)S1` gave 12-LOX inh 3.16µM*.
Screening O=C(c1ccccc1NS(=O)(=O)c1ccc(F)cc1)N1CCCCC1 returned 12-LOX inh 3.9%, ATXN2 expr inh 6.7%, S2 tox inactive, TGFb inhibitor -1.5% and HepG2 tox 13.3%.
For c1ccc(CNc2nc(-c3ccoc3)nc3ccccc23)cc1 the results were 12-LOX inh 15.8µM*.
CC(=NNC(=S)N1CC2CCC(CC2)C1)c1ccncn1 was read as 12-LOX inh inconclusive, ATXN2 expr inh 0.316µM*, S2 tox inconclusive, TGFb inhibitor inconclusive and HepG2 tox -40.1%.
For CCOC(=O)C1=C(N)Oc2cc(O)ccc2C1c1cccnc1 (stereo not given) the results were 12-LOX inh -6.9%, ATXN2 expr inh 6.9%, S2 tox inactive, TGFb inhibitor -0.6% and HepG2 tox -18.8%.
`C=CCN=C1NN=C(c2cc(C)n(CC=C)c2C)CS1` gave 12-LOX inh inconclusive, ATXN2 expr inh 26.7µM*, S2 tox inactive, TGFb inhibitor -18.9% and HepG2 tox -13.7%.
For O=C(Nc1ccc(C(F)(F)F)cc1)c1cc(S(=O)(=O)NCC2COc3ccccc3O2)ccc1F (stereo not given) the results were 12-LOX inh -19.4%, ATXN2 expr inh -17.0%, S2 tox inactive, TGFb inhibitor -1.4% and HepG2 tox 17.8µM*.
COc1ccc(CNc2ccnc(-c3cccnc3)n2)c(OC)c1 was read as 12-LOX inh 44.7µM*.
For Fc1ccc(NC(=S)NN=Cc2ccccc2Cl)cc1 the results were 12-LOX inh 50.1µM*, ATXN2 expr inh -14.3%, S2 tox inactive, TGFb inhibitor 0.0% and HepG2 tox 0.5%.
`CCn1ncc(NC(=O)Cn2ncc3cc(-c4ccc(N(C)C)cc4)ccc32)n1` gave 12-LOX inh 12.2%.
`COc1cccc(CNC(=O)c2cc(Sc3cccc(Cl)c3)nc3ccccc23)c1` gave 12-LOX inh -6.2%, ATXN2 expr inh 12.2%, S2 tox inactive, TGFb inhibitor 1.0% and HepG2 tox -11.8%.
COc1ccc(-c2cn(Cc3ccc(C(=O)c4ccccc4)cc3)nn2)cc1 was read as 12-LOX inh 7.2%, ATXN2 expr inh 23.7%, S2 tox inconclusive, TGFb inhibitor 10µM* and HepG2 tox -30.1%.
CN(Cc1cccnc1)Cc1ccccc1C(F)(F)F was read as 12-LOX inh 59.0%[176 µM].
Cc1cc(C)cc(COC(=O)c2cnccn2)c1 was read as 12-LOX inh -7.1%.
`COc1ccc(OCc2cc(=O)c3ccc4c(c3o2)C=CC(C)(C)O4)cc1OC` gave 12-LOX inh inconclusive, ATXN2 expr inh -3.9%, S2 tox inconclusive, TGFb inhibitor inconclusive and HepG2 tox -22.9%.
COc1ccc(OC)c(-n2c(-c3cccc(C)c3)n[nH]c2=S)c1 was read as 12-LOX inh 35.5µM*, S2 tox inactive, TGFb inhibitor 0.1% and HepG2 tox -5.3%.
Screening COc1ccc2c(c1)CCN=C2C[C@H]1CN(C(=O)c2ccccc2)CC[C@H]1CC(=O)O returned 12-LOX inh -4.4%[176 µM].
Cc1ccccc1NC(=O)C(=Cc1ccc(C(=O)O)cc1)C(=O)Nc1ccccc1C was read as 12-LOX inh -12.1%, ATXN2 expr inh 10.6µM*, S2 tox inconclusive, TGFb inhibitor inconclusive and HepG2 tox -35.9%.
Screening S=C1NC[C@H](CC2CCCCC2)N1CCc1cccc2ccccc12 returned 12-LOX inh 25.1µM*, ATXN2 expr inh -33.2%, S2 tox inconclusive, TGFb inhibitor inconclusive and HepG2 tox -31.8%.
CCc1cc(C(c2ccc(F)cc2)N2CCN(CC)CC2)c(NC(=O)c2ccco2)s1 (stereo not given) was read as 12-LOX inh 10µM*.
Screening Cc1cc(C(=O)CN2C(=O)c3ccccc3S2(=O)=O)c(C)n1C(C)C returned 12-LOX inh 16.6%, ATXN2 expr inh 5.01µM*, S2 tox inactive, TGFb inhibitor -1.5% and HepG2 tox -46.9%.
CCOC(=O)/C=C1\CN(Cc2cc(OC)c(OC)c(OC)c2)S(=O)(=O)c2ccccc21 was read as 12-LOX inh -7.1%, ATXN2 expr inh -18.6%, S2 tox inactive, TGFb inhibitor -25.0% and HepG2 tox -17.6%.
For Cc1ccc(N=C(NOCc2ccc(Cl)cc2Cl)c2nonc2N)c(C)c1 the results were 12-LOX inh -13.5%, ATXN2 expr inh -36.9%, S2 tox inactive, TGFb inhibitor 15.8µM* and HepG2 tox -45.1%.
For Cc1ccc(C)c(-c2cc(C(=O)Nc3cccnc3)c3ccccc3n2)c1 the results were 12-LOX inh -6.5%, ATXN2 expr inh -21.0%, S2 tox inactive, TGFb inhibitor -0.5% and HepG2 tox -17.0%.
N#CC1=C(SCc2ccc(C#N)cc2)NC(=O)C(C#N)C12CCCCC2 (stereo not given) was read as 12-LOX inh -5.0%.
For CC(=O)Nc1ccc(C(=O)OCC(=O)N(c2ccccc2)C2CCS(=O)(=O)C2)cc1 (stereo not given) the results were 12-LOX inh 0.8%, S2 tox inconclusive, TGFb inhibitor -3.9% and HepG2 tox 0.6%.
COc1ccc(Br)cc1/C=c1\sc2nc(-c3ccco3)nn2c1=O was read as 12-LOX inh 22.4µM*, ATXN2 expr inh 7.1%, S2 tox inactive, TGFb inhibitor 10.2% and HepG2 tox 5.5%.
For CCN(c1ccccc1)S(=O)(=O)c1ccc(NC(=O)c2cc(=O)c3ccc(C)cc3o2)cc1 the results were 12-LOX inh -2.1%.
Screening CCOc1c(OC(C)=O)ccc(/C=C/c2ccc3cccc(OC(C)=O)c3n2)c1[N+](=O)[O-] returned 12-LOX inh -26.8%, ATXN2 expr inh -1.1%, S2 tox inconclusive, TGFb inhibitor 12.6µM* and HepG2 tox -74.0%.
NS(=O)(=O)c1ccc(Sc2nc3ccccc3s2)c([N+](=O)[O-])c1 was read as 12-LOX inh 141.4%, ATXN2 expr inh inconclusive, S2 tox inactive, TGFb inhibitor inconclusive and HepG2 tox 12.6µM*.
CCOC(=O)c1ccc(Cl)c(NC(=O)c2ccc(-c3ccccc3)cc2)c1 was read as 12-LOX inh 7.6%[57.4 µM], ATXN2 expr inh inconclusive, S2 tox inconclusive, TGFb inhibitor 2.8% and HepG2 tox -14.1%.
